This note sets out measurements from PubChem BioAssay (NCATS).

Assay [1] in a line: qHTS for Inhibitors of the Functional Ribonucleoprotein Complex (vRNP) of Lassa (LASV) Arenavirus: LASV Primary Screen - GLuc reporter signal (AID 1347082; calls by dose curve; tested in HEK293 reporter line; also: nearly all actives have a fitted effect of over 60% in size). To be noted: LASV minigenome vRNP, Gaussia luciferase reporter; series mostly up to 57.5 µM. For orientation: qHTS replaces the single test concentration by a dilution series.
Assay [2] is described as follows: qHTS for Inhibitors of the Functional Ribonucleoprotein Complex (vRNP) of Lassa (LASV) Arenavirus: Viability assay - alamar blue signal for LASV Primary Screen (AID 1347083; calls by dose curve; tested in HEK293 reporter line; also: nearly all actives have a fitted effect of over 80% in size; also: potency is read from the fitted curve at half-maximal effect). Conditions: cell viability, alamar blue fluorescence (LASV minigenome counter-screen); series mostly up to 57.5 µM.
The nature of assay [3]: qHTS for Inhibitors of the Functional Ribonucleoprotein Complex (vRNP) of Lymphocytic Choriomeningitis Arenaviruses (LCMV): Viability assay - alamar blue signal for LCMV Primary Screen (AID 1347085; calls by dose curve; tested in HEK293 reporter line; also: nearly all actives have a fitted effect of over 80% in size; also: potency is read from the fitted curve at half-maximal effect). Conditions: alamar blue viability counter-screen, LCMV vRNP screen cells; series mostly up to 57.5 µM.
The target of assay [4] is Nucleoprotein (Lymphocytic choriomeningitis virus (strain Armstrong)) (UniProt P09992). As to the kind of experiment: qHTS for Inhibitors of the Functional Ribonucleoprotein Complex (vRNP) of Lymphocytic Choriomeningitis Arenaviruses (LCMV): LCMV Primary Screen - GLuc reporter signal (AID 1347086). Also: nearly all actives have a fitted effect of over 70% in size. Also: potency is read from the fitted curve at half-maximal effect. Conditions: LCMV minigenome vRNP cell assay, Gaussia luciferase reporter; series mostly up to 57.5 µM.

Records with an inconclusive call do not appear. The source made the active and inactive calls. Unless noted, calls follow the shape of the full dose curve.

Sequence of Nucleoprotein (Lymphocytic choriomeningitis virus (strain Armstrong)) (P09992 whole entry, looked up): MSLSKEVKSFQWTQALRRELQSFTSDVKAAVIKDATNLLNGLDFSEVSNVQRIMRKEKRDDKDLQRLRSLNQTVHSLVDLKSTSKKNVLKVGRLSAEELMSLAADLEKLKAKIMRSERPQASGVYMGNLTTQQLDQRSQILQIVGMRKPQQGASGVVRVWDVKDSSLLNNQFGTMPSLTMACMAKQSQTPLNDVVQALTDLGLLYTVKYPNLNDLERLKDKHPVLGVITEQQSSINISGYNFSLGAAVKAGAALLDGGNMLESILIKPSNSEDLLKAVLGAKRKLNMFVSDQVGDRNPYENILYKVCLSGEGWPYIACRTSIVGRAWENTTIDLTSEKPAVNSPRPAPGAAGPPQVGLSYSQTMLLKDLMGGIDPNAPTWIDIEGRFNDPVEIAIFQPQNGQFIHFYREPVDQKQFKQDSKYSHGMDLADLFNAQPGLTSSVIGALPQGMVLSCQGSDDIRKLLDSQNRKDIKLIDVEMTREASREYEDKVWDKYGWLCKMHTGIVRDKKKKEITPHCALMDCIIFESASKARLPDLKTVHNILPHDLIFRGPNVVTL

Take `C[C@](N)(Cc1ccc(O)c(O)c1)C(=O)O`: the Potency result in assay [1], in assay [2], in assay [3] and in assay [4] was “inactive” each time.

Regarding `COCCCC/C(=N\OCCN)c1ccc(C(F)(F)F)cc1`, the Potency result in assay [1], in assay [2], in assay [3] and in assay [4] was “inactive” each time.

For `COC(=O)Nc1nc2ccc(C(=O)c3ccccc3)cc2[nH]1`, the Potency entry in assay [1] is “inactive”. Also, the Potency is 3.43 µM (active) in assay [2], 6.85 µM (active) in assay [3] and 5.44 µM (active) in assay [4].

Consider `Clc1ccc(C(c2ccccc2Cl)C(Cl)Cl)cc1` (stereo not drawn), for which the Potency result in assay [1], in assay [2], in assay [3] and in assay [4] was “inactive” throughout.

Turning to `Cc1cn([C@H]2C[C@H](N=[N+]=[N-])[C@@H](CO)O2)c(=O)[nH]c1=O`, the Potency entry in assay [1], in assay [2], in assay [3] and in assay [4] was “inactive” throughout.

As to `CCCCc1oc2ccc(NS(C)(=O)=O)cc2c1C(=O)c1ccc(OCCCN(CCCC)CCCC)cc1`, the Potency result in assay [1], in assay [2] and in assay [3] was “inactive” throughout.

`Fc1ccc([C@@H]2CCNC[C@H]2COc2ccc3c(c2)OCO3)cc1`: the Potency entry in assay [1], in assay [2], in assay [3] and in assay [4] was “inactive” each time.

For `N[C@@H]1CONC1=O`, the Potency entry in assay [1], in assay [2], in assay [3] and in assay [4] was “inactive” each time.

In the case of `CN(C)C(=N)N=C(N)N`, the Potency result in assay [1], in assay [2], in assay [3] and in assay [4] was “inactive” each time.

For `NC(=O)N/N=C/c1ccc([N+](=O)[O-])o1`, the Potency entry in assay [1], in assay [2] and in assay [3] was “inactive” throughout.

Regarding `CCN(CC)CCCC(C)Nc1ccnc2cc(Cl)ccc12` (stereo not drawn), the Potency result in assay [1], in assay [2] and in assay [3] was “inactive” in each case.

On to `COc1ccccc1OCC(O)COC(N)=O` (stereo not drawn), for which the Potency entry in assay [1], in assay [2], in assay [3] and in assay [4] was “inactive” each time.

On to `COc1ccc([C@@H]2Sc3ccccc3N(CCN(C)C)C(=O)[C@@H]2OC(C)=O)cc1`, for which the Potency entry in assay [1], in assay [2], in assay [3] and in assay [4] was “inactive” each time.

Regarding `CC(C)NCC(O)c1ccc(O)c(O)c1` (stereo not drawn), the Potency entry in assay [1], in assay [2], in assay [3] and in assay [4] was “inactive” throughout.
